ALDH1A1 inh = ALDH1A1 (human) enzyme inhibition | P00352 | AID 1030 | Potency, µM (series often up to 75.3 µM), for inactives: at the top dose activity, negative = inhibition, actives largely listed as inhibitors | 220,000 compounds, 7.3% hits | Purified ALDH1A1, NADH fluorescence, propionaldehyde substrate; active = well fitted inhibition curve with a large enough effect, not every such curve was filed as active; inconclusive = small, poorly fitted or top-dose-only effect, or another doubt; inactive = no such curve, though single readings can be large or run the other way;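 also: potency is read from the fitted curve at half-maximal effect; plate controls were no enzyme wells and a reference inhibitor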
HTT aggregate = inhibitors of mutant huntingtin aggregate formation in PC12 cells; PC12 HttQ103-GFP aggregates, Acumen cytometry, 40 h; Potency, µM (doses to about 46.1 µM), without a hit: top-dose activity change, negative = inhibition, usual class: inhibitors; 220,000 compounds, 1.1% hits; AID 1688; also: potency is read from the fitted curve at half-maximal effect; % is scaled to controls: 0 for no effect and ±100 for the full control effect; nearly all actives have a fitted effect of over 60% in size
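Compounds (qHTS titration) were added to PC12 cells expressing an ecdysone-driven HTT exon 1 Q103–GFP fusion after induction with 100 nM tebufenozide. Aggregate formation was measured as GFP objects in cell lysates.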
IMPase Li cell = membrane-permeable IMPase blocker, potentiated with lithium; 210,000 compounds, 0.35% hits; Potency, µM (doses to about 59.4 µM), inactives show at the highest dose activity, negative = IMPase inhibition, hits mostly inhibitors; CHO-M1 cells, IP1 TR-FRET (IP-One), carbachol + lithium;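 also: IP1 builds up when IMPase is blocked and the TR-FRET signal falls; potency is read from the fitted curve at half-maximal effect; plate controls were basal vehicle for no effect and high inhibitor control for full effect; nearly all actives have a fitted effect of over 50% in size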
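CHO-M1, 2000 cells/well, 16–30 h culture; cpd + low Li+, 30 min 37C; lysis with d2-IP1/Eu-anti-IP1 Ab, 10 min RT; TR-FRET 665/620 ratio and 620 channel; AC50 via Hill.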
HTT cytoprotect = protects HTT-Q103 PC12 cells, measured by ATP; PC12 HTT-Q103 induced, cytoprotection, ATP luminescence, 40 h; Potency, µM (doses to about 56.4 µM), for the others: cytoprotection (ATP increase), actives largely listed as activators; 230,000 compounds, 0.14% hits; AID 1471; also: potency is read from the fitted curve at half-maximal effect; % of control where 0% means no effect; nearly all actives have a fitted effect of over 45% in size
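Quantitative HTS on tebufenozide-induced (100 nM) PC12 cells expressing HTTQ103 exon 1–GFP; compounds tested as a concentration series; survival measured via cellular ATP.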
HPGD block = HPGD (human) dehydrogenase inhibition; P15428; purified HPGD, NADH fluorescence kinetic, PGE2 substrate; Potency, µM, for the others: at the top dose activity change, negative = inhibition, most hits filed as inhibitors; 150,000 compounds, 4.3% hits; AID 894; active = well fitted inhibition curve with a large enough effect, not every such curve was filed as active; inconclusive = small, poorly fitted or top-dose-only effect, or another doubt; inactive = no such curve, though single readings can be large or run the other way; also: potency is read from the fitted curve at half-maximal effect; % is scaled to controls: 0 for no effect and ±100 for the full control effect
Target sequence (P15428 whole entry, looked up): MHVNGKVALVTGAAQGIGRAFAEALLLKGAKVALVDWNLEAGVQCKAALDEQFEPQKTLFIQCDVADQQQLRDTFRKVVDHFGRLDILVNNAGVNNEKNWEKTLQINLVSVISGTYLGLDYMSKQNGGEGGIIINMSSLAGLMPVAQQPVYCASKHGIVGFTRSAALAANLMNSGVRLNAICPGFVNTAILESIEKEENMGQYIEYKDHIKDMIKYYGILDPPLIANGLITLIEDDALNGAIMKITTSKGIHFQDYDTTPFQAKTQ
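NADH formation kinetics: reaction with 30 uM PGE2 and 1 mM NAD+ (final), 20 nM enzyme, Tris-HCl pH 8 with Tween 20, after 15 min compound preincubation at room temperature. Fluorescence change, last versus first of five reads.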
IMPase inh = cell-permeable inhibitors of inositol monophosphatase (IMPase). CHO-M1 cells, IP1 accumulation, HTRF TR-FRET ratio. inhibition (IP1 accumulation), % at 46.1 µM. P97697. 120,000 tested, under 10 active; active = well fitted curve in the direction sought with a large enough effect in the signal ratio, not every such curve was filed as active; inconclusive = small, poorly fitted or top-dose-only effect, or a change in a side signal; inactive = no such curve, though single readings can be large or run the other way; the % refers to the signal ratio;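 also: cells stimulated with carbachol in lithium chloride buffer; plate controls were DMSO basal wells for no effect and reference inhibitor wells for full effect; higher means more IMPase inhibition seen as more IP1 and lower FRET ratio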
Target sequence (P97697 whole entry, looked up): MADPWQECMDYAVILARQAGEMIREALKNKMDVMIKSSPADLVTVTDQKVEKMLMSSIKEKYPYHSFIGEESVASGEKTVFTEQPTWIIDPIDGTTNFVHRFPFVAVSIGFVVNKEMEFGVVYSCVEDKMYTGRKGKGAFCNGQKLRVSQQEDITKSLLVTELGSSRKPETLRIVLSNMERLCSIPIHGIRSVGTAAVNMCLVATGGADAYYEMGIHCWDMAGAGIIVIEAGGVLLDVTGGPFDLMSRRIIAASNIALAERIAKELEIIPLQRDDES
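Carbachol-driven Gq signalling in CHO-M1 cells (2000/well) generates IP1. Compounds that block IMPase raise IP1 and so reduce the FRET signal from Eu-anti-IP1 and d2-IP1 after a 10 min room-temperature lysis.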
Starred values were filed as active, the others as inactive; [ ] = another dose, or the depositor's remark. Hits are enriched below; roughly 9.4% of the tested compounds scored in any of these assays. Unless noted, calls follow the shape of the dose curve; as a rule, active = well fitted curve in the direction sought with a large enough effect; inconclusive = small, poorly fitted or top-dose-only effect, or another doubt; inactive = no such curve, though single readings can be large; an effect the other way counts as inactive or inconclusive.

`CN(C)/C=N/C(=S)Nc1ccc(Br)cc1F` gave ALDH1A1 inh 22µM*, HTT aggregate 13%, IMPase Li cell 44%[38.3 µM], HTT cytoprotect 13%, HPGD block -30% and IMPase inh -5.
N#C/C(=C/c1ccc([N+](=O)[O-])cc1)C(=O)Nc1ccccc1O was read as ALDH1A1 inh 7.9µM*, HTT aggregate -2%, IMPase Li cell 10%, HTT cytoprotect 6%[10 µM] and HPGD block -3%.
For O=[N+]([O-])c1cc(/C=N\Nc2nc(-c3ccccc3)cs2)ccc1O the results were ALDH1A1 inh 11µM*, HTT aggregate -21%, IMPase Li cell -4% and HTT cytoprotect -10%.
COc1ccc(CCC(=O)N/N=C\c2cccs2)cc1 was read as ALDH1A1 inh inconclusive, HTT aggregate -12%, IMPase Li cell inconclusive and HTT cytoprotect -37%.
`O=S(=O)(Nc1ccc(S(=O)(=O)Nc2ccccc2)cc1)c1ccccc1` gave ALDH1A1 inh inconclusive, HTT aggregate 10%, IMPase Li cell -5%[38.3 µM], HTT cytoprotect -16%, HPGD block -4% and IMPase inh -2.
Screening Cc1cc(=O)[nH]c(SCC(=O)NN(c2ccccc2)c2ccccc2)n1 returned HTT aggregate -2%[9.22 µM] and HTT cytoprotect 19%[10 µM].
`CCOC(=O)C1CCN(c2cc3c(cc2NC(=O)c2ccc(Cl)cc2)n(C)c(=O)n3C)CC1` gave IMPase inh -4.
`CCOc1ccc(N=c2cc(-c3ccc(OC)cc3)oc3ccccc23)cc1` gave ALDH1A1 inh 0%, HTT aggregate 3.2µM*, IMPase Li cell 18%, HTT cytoprotect -8%[10 µM], HPGD block -7% and IMPase inh -1.
For Cc1ccc(C(=O)NNC(=O)c2ccc(C)cc2)cc1 the results were ALDH1A1 inh 18%, HTT aggregate 10%, IMPase Li cell 3% and HTT cytoprotect -35%.
For COc1ccc(O)c(/C=c2/sc3nc4cc(C)c(C)cc4n3c2=O)c1 the results were ALDH1A1 inh inconclusive, HTT aggregate -9%, IMPase Li cell -15%[38.3 µM], HTT cytoprotect -26%[0.074 µM], HPGD block 7.9µM* and IMPase inh 10.
Screening O=[N+]([O-])c1cccc(/C=N\Nc2ccc3ccccc3n2)c1O returned ALDH1A1 inh 1.6µM*, IMPase Li cell 2%, HTT cytoprotect -11%[10 µM] and HPGD block -11%.
Screening Cc1ccc(C(=O)CC2(O)C(=O)N(C)c3ccccc32)o1 (centres undefined) returned ALDH1A1 inh 25µM*, HTT aggregate -9%, IMPase Li cell inconclusive, HTT cytoprotect -8%, HPGD block -27% and IMPase inh -20.
`O=C(OCc1cc2ccccc2[nH]c1=O)C1CCCCC1` gave ALDH1A1 inh 20µM*, HTT aggregate -13%, HTT cytoprotect 16% and IMPase inh 6.

Source: PubChem (National Center for Advancing Translational Sciences (NCATS))
